# PubChem BioAssay (NCATS)
# Inconclusive results are not listed. The source made the active and inactive calls. Unless noted, calls come from the whole dose curve; as a rule, active = well fitted curve in the direction sought with a large enough effect; inconclusive = small, poorly fitted or top-dose-only effect, or another doubt; inactive = no such curve, though single readings can be large; an effect the other way counts as inactive or inconclusive.
# Columns and labels:
# [1] = molecular target: Lysosomal acid glucosylceramidase (Homo sapiens) (UniProt P04062); assay: Glucocerebrosidase-p2 (AID 348; in the data active = potency below about 10 µM; note: potency is the fitted concentration of half-maximal effect); settings: purified GBA, blue fluorogenic substrate, 40 min
# Lysosomal acid glucosylceramidase (Homo sapiens), sequence (P04062 whole entry, looked up): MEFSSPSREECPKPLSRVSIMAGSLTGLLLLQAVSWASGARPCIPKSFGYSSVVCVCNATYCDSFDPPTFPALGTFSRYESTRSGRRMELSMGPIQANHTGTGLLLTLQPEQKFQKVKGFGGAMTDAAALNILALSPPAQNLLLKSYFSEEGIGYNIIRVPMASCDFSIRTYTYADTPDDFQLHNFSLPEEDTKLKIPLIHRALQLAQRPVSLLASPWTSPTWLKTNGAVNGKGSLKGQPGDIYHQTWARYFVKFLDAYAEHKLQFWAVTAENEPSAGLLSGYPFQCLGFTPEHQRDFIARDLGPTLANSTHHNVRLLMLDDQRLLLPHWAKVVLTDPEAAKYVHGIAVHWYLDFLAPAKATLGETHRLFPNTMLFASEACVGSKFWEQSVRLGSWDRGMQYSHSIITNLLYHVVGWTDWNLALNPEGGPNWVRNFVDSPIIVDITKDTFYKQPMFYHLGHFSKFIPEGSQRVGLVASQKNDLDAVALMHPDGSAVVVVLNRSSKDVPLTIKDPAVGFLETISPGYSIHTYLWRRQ
# In short: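 Normal human glucocerebrosidase (0.2 nM) with blue fluorogenic substrate (80 uM final) in citrate/phosphate pH 5.9 with 10mM sodium taurocholate, 0.01% tween-20; 40 min RT, NaOH/glycine stop; fluorescence Ex 365/Em 440; AC50 from a titration from 0.6 nM upwards.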
# [2] = AP1 Signaling Pathway (AID 357; active = well fitted curve in either direction with a large enough effect, not every such curve was filed as active;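 note: ME-180 reporter cells stimulated with EGF at its EC50 level; % is set by controls: 0 for no effect and ±100 for the full control effect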); settings: ME-180 AP-1-bla reporter, EGF-induced, beta-lactamase ratio, 5 h; at 7.69 µM (top of the series) unless noted
# In short: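 Cells are seeded overnight, exposed to compound titrations and an EC50 level of EGF for 5 hours at 37 °C, then loaded with CCF4 dye for 2.5 hours. Beta-lactamase activity under the AP-1 element is read as a blue/green ratio.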
# [3] = molecular target: Cytochrome P450 1A2 (Homo sapiens) (UniProt P05177); assay: p450-cyp1a2 (AID 410; calls by dose curve; note: potency is the fitted concentration of half-maximal effect); settings: recombinant CYP1A2, luciferin-ME demethylation, luminescence; series mostly up to 57 µM
# Cytochrome P450 1A2 (Homo sapiens), sequence (P05177 whole entry, looked up): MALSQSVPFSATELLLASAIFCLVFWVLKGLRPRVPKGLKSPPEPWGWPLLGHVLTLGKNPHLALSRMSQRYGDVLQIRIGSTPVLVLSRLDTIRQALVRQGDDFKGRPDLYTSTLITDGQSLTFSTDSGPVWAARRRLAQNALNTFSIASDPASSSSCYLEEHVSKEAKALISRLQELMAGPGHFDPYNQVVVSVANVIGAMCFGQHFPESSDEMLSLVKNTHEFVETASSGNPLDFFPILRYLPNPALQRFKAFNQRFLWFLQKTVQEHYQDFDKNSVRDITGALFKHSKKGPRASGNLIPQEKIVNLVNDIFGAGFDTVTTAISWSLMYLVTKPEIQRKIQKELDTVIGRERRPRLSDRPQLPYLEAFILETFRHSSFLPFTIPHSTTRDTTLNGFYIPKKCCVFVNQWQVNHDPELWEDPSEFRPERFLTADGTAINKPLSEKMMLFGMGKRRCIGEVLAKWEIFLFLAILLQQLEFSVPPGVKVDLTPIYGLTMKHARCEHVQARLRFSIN
# In short: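 O-Demethylation of luciferin 6' methyl ether by human CYP1A2 is monitored as luciferase luminescence. Substrate sits at Km (100uM); enzyme is 20nM. Values are scaled to 57 uM furafylline as maximal inhibition.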
# [4] = NFAT Signaling Pathway (AID 444; active = well fitted curve in either direction with a large enough effect, not every such curve was filed as active;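 note: carbachol stimulus at about its EC50 of 1 µM final; % is set by controls: 0 for no effect and ±100 for the full control effect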); settings: Jurkat NFAT-bla M1, carbachol, beta-lactamase ratio, 5 h; at 7.69 µM (top of the series) unless noted
# In short: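 Jurkat cells with NFAT-driven β-lactamase reporter and co-expressed M1 receptor, stimulated with carbachol (final 1 uM, ~EC50), compound titration, 5 h at 37 °C. CCF4 loaded 1 h at RT; 460/530 nm ratio gave %activity and AC50.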
# [5] = Stat Signaling Pathway (AID 446; active = well fitted curve in either direction with a large enough effect, not every such curve was filed as active;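 note: ME-180 cervical cancer cells given 40 pM IL-6 alongside compound; SIE-controlled beta-lactamase reporter measured as 460/530 nm FRET emission ratio; % is set by controls: 0 for no effect and ±100 for the full control effect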); settings: ME-180 (cervical carcinoma) SIE beta-lactamase reporter, IL-6 stimulated, 5 h; at 7.69 µM (top of the series) unless noted
# In short: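 Overnight-plated ME-180 cells bearing a STAT Inducible Element beta-lactamase reporter; 5 h co-exposure to compound and 40 pM IL-6; values normalized to 300 pM IL-6 and 125 nM JAK inhibitor controls.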
# [6] = molecular target: Glucocorticoid receptor (Homo sapiens) (UniProt P04150); assay: GR-GFP Redistribution (AID 450;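 active = compounds whose dose series gives a full or clear partial fitted curve of increased nuclear translocation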; note: potency is the fitted concentration of half-maximal effect); settings: U2OS GR-GFP nuclear translocation, laser cytometry, 2 h
# Glucocorticoid receptor (Homo sapiens), sequence (P04150 whole entry, looked up, the tested form may be a part): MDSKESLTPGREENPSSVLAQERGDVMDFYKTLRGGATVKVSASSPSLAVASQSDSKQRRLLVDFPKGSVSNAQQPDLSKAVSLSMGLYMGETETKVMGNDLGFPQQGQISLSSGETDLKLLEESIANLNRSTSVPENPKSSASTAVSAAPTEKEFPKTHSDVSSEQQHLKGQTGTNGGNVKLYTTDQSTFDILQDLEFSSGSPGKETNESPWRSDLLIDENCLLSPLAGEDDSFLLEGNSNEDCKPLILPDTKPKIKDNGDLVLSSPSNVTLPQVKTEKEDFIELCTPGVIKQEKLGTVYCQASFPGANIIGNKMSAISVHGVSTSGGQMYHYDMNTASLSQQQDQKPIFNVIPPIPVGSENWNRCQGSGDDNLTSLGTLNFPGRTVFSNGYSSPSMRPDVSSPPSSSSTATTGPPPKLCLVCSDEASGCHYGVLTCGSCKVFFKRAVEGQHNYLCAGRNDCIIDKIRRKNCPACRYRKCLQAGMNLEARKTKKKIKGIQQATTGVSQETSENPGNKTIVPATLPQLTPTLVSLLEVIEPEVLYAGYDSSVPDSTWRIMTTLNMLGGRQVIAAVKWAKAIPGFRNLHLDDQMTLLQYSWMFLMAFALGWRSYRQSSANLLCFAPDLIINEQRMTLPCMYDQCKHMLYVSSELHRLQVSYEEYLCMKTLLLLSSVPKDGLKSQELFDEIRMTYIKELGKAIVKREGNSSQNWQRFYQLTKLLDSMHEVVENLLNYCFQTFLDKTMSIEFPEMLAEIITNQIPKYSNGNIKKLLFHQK
# [7] = molecular target: Glucocorticoid receptor (Homo sapiens) (UniProt P04150); assay: GR-EFC Redistribution (AID 451; calls by dose curve; note: potency is the fitted concentration of half-maximal effect); settings: CHO-K1 GR-EFC translocation, beta-gal luminescence, 2 h
# In short: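 CHO-K1 cells expressing nuclear EA and GR-ED fragments of b-gal; compounds titrated up to 46 uM final, 2 h at 37 C. GR nuclear translocation read as complemented b-gal luminescence after 1 h RT detection.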
# [8] = molecular target: Cytochrome P450 3A4 (Homo sapiens) (UniProt P08684); assay: qHTS Assay for Activators of Cytochrome P450 3A4 (AID 885); settings: recombinant CYP3A4, Luciferin-PPXE luminescence, 60 min; series mostly up to 57.1 µM; note: nearly all actives have a fitted effect of over 65% in size
# Cytochrome P450 3A4 (Homo sapiens), sequence (P08684 whole entry, looked up): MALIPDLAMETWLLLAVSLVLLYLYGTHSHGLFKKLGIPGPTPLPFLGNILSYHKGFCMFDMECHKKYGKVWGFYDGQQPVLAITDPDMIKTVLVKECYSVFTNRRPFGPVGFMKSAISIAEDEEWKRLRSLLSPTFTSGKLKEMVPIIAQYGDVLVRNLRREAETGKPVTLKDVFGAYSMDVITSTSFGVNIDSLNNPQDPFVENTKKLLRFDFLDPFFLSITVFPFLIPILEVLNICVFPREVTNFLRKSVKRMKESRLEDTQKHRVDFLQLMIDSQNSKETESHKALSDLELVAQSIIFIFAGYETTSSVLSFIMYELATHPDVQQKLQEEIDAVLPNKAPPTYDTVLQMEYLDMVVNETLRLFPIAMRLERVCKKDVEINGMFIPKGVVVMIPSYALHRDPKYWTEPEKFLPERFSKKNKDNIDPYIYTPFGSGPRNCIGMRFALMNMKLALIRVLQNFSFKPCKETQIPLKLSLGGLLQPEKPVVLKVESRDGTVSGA
# In short: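 Using 20nM recombinant human CYP3A4 in potassium phosphate (200mM), substrate Luciferin-PPXE at 25uM, luminescent luciferin detection followed a 60-min RT NADPH reaction; data scaled to 57 uM ketoconazole.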
# [9] = molecular target: Dual specificity protein kinase CLK4 (Homo sapiens) (UniProt Q9HAZ1); assay: qHTS Assay for Inhibitors of CDC-like Kinase 4 (Kinase-Glo Assay) (AID 1770); settings: recombinant Clk4, Kinase-Glo ATP depletion luminescence; series mostly up to 66.7 µM; note: % is set by controls: 0 for no effect and ±100 for the full control effect; nearly all actives have a fitted effect of over 65% in size
# Dual specificity protein kinase CLK4 (Homo sapiens), sequence (Q9HAZ1 whole entry, looked up): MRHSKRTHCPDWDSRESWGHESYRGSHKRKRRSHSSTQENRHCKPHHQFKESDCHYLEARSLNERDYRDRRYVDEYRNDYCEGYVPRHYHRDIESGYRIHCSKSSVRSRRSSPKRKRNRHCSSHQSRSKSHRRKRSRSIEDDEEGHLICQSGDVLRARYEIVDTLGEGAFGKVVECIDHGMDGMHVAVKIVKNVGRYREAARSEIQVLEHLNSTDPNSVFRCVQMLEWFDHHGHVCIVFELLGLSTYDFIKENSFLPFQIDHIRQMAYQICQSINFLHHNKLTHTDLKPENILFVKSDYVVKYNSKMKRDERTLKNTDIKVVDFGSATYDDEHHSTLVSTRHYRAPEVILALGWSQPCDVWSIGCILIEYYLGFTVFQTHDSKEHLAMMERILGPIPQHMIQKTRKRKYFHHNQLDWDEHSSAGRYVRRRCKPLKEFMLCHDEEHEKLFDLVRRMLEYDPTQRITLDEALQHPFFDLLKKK
# In short: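 Luminescent ATP-depletion read-out (Kinase-Glo) after 4.5 h room-temperature reaction of Clk4 (25 nM final) with RS peptide (100 uM) and ATP (1 uM), pH 7.5 Tris buffer with MgCl2 and DTT.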
# [10] = molecular target: Dual specificity protein kinase CLK4 (Homo sapiens) (UniProt Q9HAZ1); assay: qHTS Assay for Inhibitors of CDC-like Kinase 4 (ADP-Glo Assay) (AID 1771); settings: recombinant CLK4, ADP-Glo luminescence; series mostly up to 80 µM; note: % is set by controls: 0 for no effect and ±100 for the full control effect; nearly all actives have a fitted effect of over 70% in size
# In short: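 Compounds are pin-transferred onto substrate mix (100 uM RS peptide, 1 uM ATP), then 25 nM Clk4 is added. After 1 hr at room temperature, ADP-Glo reagent runs 45 min, detection reagent 30 min, then luminescence is read.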
# [11] = molecular target: Dual specificity protein kinase CLK4 (Homo sapiens) (UniProt Q9HAZ1); assay: qHTS Assay for Inhibitors of CDC-like Kinase 4 (ADP-FP Assay) (AID 1795); settings: Transcreener ADP fluorescence polarization; series mostly up to 50 µM;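 note: recombinant human CLK4 phosphorylating RS repeat peptide at 1 µM ATP; % is set by controls: 0 for no effect and ±100 for the full control effect; nearly all actives have a fitted effect of over 60% in size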
# In short: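 Kinase activity was measured as ADP production using Transcreener orange tracer (4 nM) and ADP antibody (1 ug/mL) fluorescence polarization, with ADP calculated from a calibration curve. The 1 h reaction contained 6.25 nM Clk4, 1 uM ATP and 100 uM RS peptide at pH 7.5 with Mg2+.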
# [12] = molecular target: Ubiquitin carboxyl-terminal hydrolase 1 (Homo sapiens) (UniProt O94782); assay: Inhibitors of USP1/UAF1: Pilot qHTS (AID 504865); settings: purified USP1/UAF1, Ub-rhodamine cleavage fluorescence; series mostly up to 54.9 µM;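 note: rhodamine fluorescence freed from ubiquitin-rhodamine substrate followed over time; top concentration of the series differs between compounds; % is set by controls: 0 for no effect and ±100 for the full control effect; nearly all actives have a fitted effect of over 35% in size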
# Ubiquitin carboxyl-terminal hydrolase 1 (Homo sapiens), sequence (O94782 whole entry, looked up): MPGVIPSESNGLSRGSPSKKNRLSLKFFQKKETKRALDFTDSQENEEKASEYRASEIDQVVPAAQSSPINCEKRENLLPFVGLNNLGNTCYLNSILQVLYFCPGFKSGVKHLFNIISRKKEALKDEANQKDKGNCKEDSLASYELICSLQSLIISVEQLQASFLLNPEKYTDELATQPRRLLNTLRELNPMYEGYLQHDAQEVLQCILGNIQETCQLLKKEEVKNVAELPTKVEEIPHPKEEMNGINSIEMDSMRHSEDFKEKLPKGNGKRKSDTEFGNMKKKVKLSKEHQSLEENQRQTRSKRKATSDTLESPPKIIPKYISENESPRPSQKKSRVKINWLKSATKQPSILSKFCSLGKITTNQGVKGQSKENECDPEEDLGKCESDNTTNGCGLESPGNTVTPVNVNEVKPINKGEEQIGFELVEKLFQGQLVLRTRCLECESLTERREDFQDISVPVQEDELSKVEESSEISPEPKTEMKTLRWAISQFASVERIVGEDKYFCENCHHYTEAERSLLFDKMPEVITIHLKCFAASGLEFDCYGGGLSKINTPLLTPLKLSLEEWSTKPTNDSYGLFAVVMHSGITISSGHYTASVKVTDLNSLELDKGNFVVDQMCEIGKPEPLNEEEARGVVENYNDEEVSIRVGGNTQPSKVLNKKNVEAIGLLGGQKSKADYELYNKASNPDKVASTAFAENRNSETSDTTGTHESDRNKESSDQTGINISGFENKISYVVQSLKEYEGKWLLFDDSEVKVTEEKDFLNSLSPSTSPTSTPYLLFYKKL
# In short: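 Deubiquitinase activity followed as kinetic rhodamine fluorescence release from 150 nM Ub-Rho. 1 nM USP1/UAF1 with compound, after 15 min room-temperature preincubation, in HEPES pH 7.8 buffer containing TCEP, EDTA, BSA and Tween-20.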
# [13] = Counterscreen qHTS for small molecule stabilizers of the endoplasmic reticulum resident proteome: GLuc-NoTag assay (AID 1508627); settings: Gaussia luciferase NoTag secretion counterscreen, luminescence, thapsigargin 100 nM for final 4 h; series mostly up to 76.4 µM; note: potency is the fitted concentration of half-maximal effect;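 for activity change, negative = inhibition: 0% = thapsigargin alone and -100% = DMSO vehicle control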
# In short: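 Counterscreen line: SH-SY5Y-GLuc-NoTag. Seed, 5 h; compound, 19 h; thapsigargin 100 nM, 4 h; 37C/5% CO2. Readout: secreted GLuc luminescence, coelenterazine 0.07x final, no lysis.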
# [14] = molecular target: Mitogen-activated protein kinase 10 (Mus musculus) (UniProt Q61831); assay: JNK3 AlphaScreen Assay (AID 530; active = well fitted curve in either direction with a large enough effect, not every such curve was filed as active;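 note: kinase came from lysate of stimulated human HepG2 cells; signal reports phosphorylation of biotinylated GST-cJun 1-79 at Ser73 with 10 µM ATP; % is set by controls: 0 for no effect and ±100 for the full control effect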); settings: JNK3 lysate, c-Jun phosphorylation; series mostly up to 57.1 µM
# In short: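 Activity was read by AlphaScreen after JNK3-containing HepG2 lysate (cytokine pre-activated) phosphorylated biotinylated GST-cJun with 10 uM ATP at room temperature. Phospho-Ser73 cJun antibody with Protein-A acceptor beads provided detection.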
# [15] = molecular target: 3',5'-cyclic-AMP phosphodiesterase 4B (Homo sapiens) (UniProt Q07343); assay: qHTS Assay for Inhibitors of PDE-IV (AID 607; active = well fitted activation curve with a large enough effect in the main read-out, with a control signal flat, not every such curve was filed as active; note: % of control where 0% means no effect); settings: HEK293 ACTOne CNG channel cells, membrane potential fluorescence; series mostly up to 22.9 µM
# 3',5'-cyclic-AMP phosphodiesterase 4B (Homo sapiens), sequence (Q07343 whole entry, looked up): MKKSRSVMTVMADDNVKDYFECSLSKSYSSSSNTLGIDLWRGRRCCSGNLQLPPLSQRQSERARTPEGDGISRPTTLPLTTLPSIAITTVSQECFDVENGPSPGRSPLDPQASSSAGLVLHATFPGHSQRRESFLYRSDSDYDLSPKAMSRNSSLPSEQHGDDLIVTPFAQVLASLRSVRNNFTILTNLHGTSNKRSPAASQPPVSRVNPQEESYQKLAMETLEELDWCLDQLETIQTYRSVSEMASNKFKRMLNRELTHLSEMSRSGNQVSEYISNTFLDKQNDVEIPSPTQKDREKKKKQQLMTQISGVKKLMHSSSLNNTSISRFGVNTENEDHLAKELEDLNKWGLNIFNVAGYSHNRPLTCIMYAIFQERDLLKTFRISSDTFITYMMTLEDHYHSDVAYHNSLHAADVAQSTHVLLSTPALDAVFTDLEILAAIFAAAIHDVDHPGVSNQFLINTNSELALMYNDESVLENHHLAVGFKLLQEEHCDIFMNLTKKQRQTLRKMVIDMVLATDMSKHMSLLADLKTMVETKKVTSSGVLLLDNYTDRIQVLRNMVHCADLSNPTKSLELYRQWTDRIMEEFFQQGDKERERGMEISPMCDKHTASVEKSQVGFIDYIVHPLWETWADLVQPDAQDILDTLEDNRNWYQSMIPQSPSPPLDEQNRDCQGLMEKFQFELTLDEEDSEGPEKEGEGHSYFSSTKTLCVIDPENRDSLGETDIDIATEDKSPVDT
# In short: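 Live HEK293 cells with a modified cyclic nucleotide-gated (CNG) channel report intracellular cAMP via membrane-potential dye fluorescence (ex 535/em 590 nm). Endogenous PDE-IV was targeted. Compounds were tested at up to 22.9 uM final; RO 20-1724 100 uM served as control.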
# [16] = Confirmation and Secondary Assay for Modulators of Hemoglobin Beta Chain Splicing at IVS2 654 locus (AID 910); settings: HeLa EGFP-654 splicing reporter, GFP fluorescence, 48 h; series mostly up to 38.3 µM;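 note: HeLa cells stably carrying EGFP split by mutant beta-globin IVS2-654 intron; % of control where 0% means no effect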
# In short: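 HeLa cells stably expressing EGFP interrupted by β-globin IVS2-654 intron, seeded overnight in Opti-MEM/2% FCS, then treated 2 days at 37 °C. Restored splicing read as total peak GFP intensity per well by laser scanning cytometry (488 nm excitation, 500–520 nm emission); 500 nM antisense PNA as control.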
# [17] = Confirmation and Secondary Assay for Modulators of Hemoglobin Beta Chain Splicing at IVS2 705 locus (AID 930); settings: HeLa EGFP-705 splicing reporter, GFP fluorescence, 48 h; series mostly up to 38.3 µM;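 note: HeLa cells stably expressing the EGFP-705 splicing reporter; GFP fluorescence per well restored by corrected splicing of the IVS2-705 intron in EGFP; % of control where 0% means no effect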
# In short: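 Assay measures total GFP intensity per well in HeLa EGFP-705 cells after 2 days with compound; mis-splicing normally truncates EGFP, so fluorescence indicates corrected splicing.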
# [18] = qHTS Assay for Lipid Storage Modulators (AID 1519; calls by dose curve); settings: Drosophila S3 cells, BODIPY lipid droplet/cell ratio, laser cytometry, cells loaded with oleic acid
# In short: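 Cells seeded at 5,000 per well were treated with compounds over a concentration series and loaded with oleic acid (400 uM, as added). Lipid droplet fluorescence (488 nm excitation, 500-530 nm channel) was read by laser-scanning cytometry and normalized to 20 uM Triacsin C.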
# [19] = Confirmatory qHTS for small molecule stabilizers of the endoplasmic reticulum resident proteome: Secreted ER Calcium Modulated Protein (SERCaMP) assay (AID 1508628); settings: SERCaMP secreted luciferase ER calcium/proteostasis reporter; series mostly up to 76.3 µM; note: potency is the fitted concentration of half-maximal effect; nearly all actives have a fitted effect of over 40% in size
# In short: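 Reporter secretion upon ER calcium depletion (100 nM thapsigargin, 4 h, 37C) is measured as medium luminescence with coelenterazine, after 16 h compound pretreatment of SH-SY5Y-GLuc-SERCaMP cells; primary at three concentrations up to 38.3 uM, follow-up at 11 (up to 76.6 uM).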
# [20] = Cell Viability qHTS for small molecule stabilizers of the endoplasmic reticulum resident proteome (AID 1508629); settings: cell viability counter-screen, 100 nM thapsigargin for final 4 h
smiles,measurement,setting,value
Cn1cc(-c2nc3cncnc3n(-c3ccccc3)c2=O)c2ccccc21,Potency,[1],> 11.4 µM (inactive)
same,"activity change, negative = inhibition",[2],-24% (inactive)
same,Potency,[3],1.58 µM (active)
same,"activity change, negative = inhibition",[4],11.2% (inactive)
same,"activity, negative = inhibition",[5],-2.15% (inactive)
same,Potency,[6],> 9.22 µM (inactive)
same,Potency,[7],> 46 µM (inactive)
same,Potency,[8],inactive
same,Potency,[9],inactive
same,Potency,[10],inactive
same,Potency,[11],inactive
same,Potency,[12],inactive
same,Potency,[13],inactive
COCCn1c(=O)c(-c2ccc(F)cc2)nc2cnc(OCc3ccccc3)nc21,Potency,[1],> 11.4 µM (inactive)
same,"activity change, negative = inhibition",[2],-23.2% (inactive)
same,"activity change, negative = inhibition",[4],-6.09% (inactive)
same,Potency,[6],> 9.22 µM (inactive)
same,Potency,[7],> 46 µM (inactive)
same,outcome,[14],inactive
same,Potency,[15],inactive
same,Potency,[13],inactive
Cc1cccc(CNc2ncnc3ccc(-c4ccccc4CN(C)C)cc23)c1,Potency,[1],> 11.4 µM (inactive)
same,"activity change, negative = inhibition",[2],-7.85% (inactive)
same,"activity, negative = inhibition",[5],-2.09% (inactive)
same,Potency,[6],> 46 µM (inactive)
same,Potency,[7],> 46 µM (inactive)
same,outcome,[14],inactive
same,outcome,[16],inactive
same,outcome,[17],inactive
same,"activity change, negative = inhibition",[18]; at 57.5 µM (top of the series),3.56% (inactive)
same,max response,[18]; measured here: cell count channel max response,-10.3%
same,max response,[18]; measured here: lipid channel max response,-6.74%
same,Potency,[13],0.447 µM (active)
O=C(CCCN1C(=O)c2cccc3cccc(c23)C1=O)N1CCN(Cc2ccc3c(c2)OCO3)CC1,Potency,[19],27.3 µM (active)
same,max response,[20],-13.9% (inactive)
